This excerpt belongs to a sample that is enriched for hits.
Shh pathway inh: blocks Sonic Hedgehog signaling. Shh-LIGHT2 Gli-luciferase reporter, 30 h. inhibition, % (concentration not given with the values). 22,000 tested, 2.1% active. AID 2313;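 active means mean inhibition across valid replicates above about 65%, limit read from the data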;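 further: pathway switched on by Shh-conditioned medium diluted 1 in 25 in low serum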
MITF inh: blocks MITF activity; inhibition, % (no concentration beside the values); 37,000 tested, 0.28% active; TRPM1 promoter luciferase, luminescence, 24 h; in the data active means inhibition above about 85%;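 further: human melanocyte line stably carrying TRPM1 promoter luciferase reporter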
BJeLR viab HTS: BJeLR cell viability reduction. BJeLR fibroblasts viability, CellTiterGlo ATP luminescence, 48 h; HRASV12, hTERT and SV40 LT/ST transformed. viability loss activity score, % (test concentration not listed). 30,000 tested, 0.64% active; in the data active means viability loss activity score above about 50%;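 further: higher score means fewer live cells and less ATP luminescence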
* hit, by the source's call; ? = inconclusive; · = no result given; ! = a repeat was not active.

SMILES	Shh pathway inh	MITF inh	BJeLR viab HTS
O=C(CCSc1nc2ccccc2s1)Nc1ccccc1Cl	·	86*	·
CCCN(CCC)C(=O)Cn1ncc2c(=O)oc3ccc(C)cc3c21	·	·	-2
C[C@@H]1O[C@@H](O[C@H]2[C@H](O)[C@@H](O)[C@H](O[C@H]3[C@H](O[C@H]4CC[C@@]5(C)C(=CC[C@H]6C7C[C@@H]8O[C@]9(CC[C@@](C)(CO[C@@H]%10O[C@H](CO)[C@@H](O)[C@H](O)[C@H]%10O)O9)[C@H](C)C8[C@@]7(C)CCC65)C4)O[C@H](CO)[C@@H](O)[C@@H]3O)O[C@@H]2CO)[C@H](O)[C@H](O)[C@H]1O (some centres not stated)	97*	·	·
CSc1ccccc1NC(=O)CSc1nc2ccc(C)cc2[nH]1	·	·	-2
CC1(C)CC(=O)c2c(SCCOC(=O)c3ccccc3Cl)sc(C#N)c2C1	7	-2	-1
COCc1cc(=O)[nH]c(/N=C(\N)Nc2ccccc2)n1	·	·	-3
COCCN1C(=O)c2ccccc2C(C(=O)NCc2ccccc2OC)C1c1ccc(F)cc1 (configuration not stated)	·	·	-3
Cn1c(CO)nc2ccccc21	·	·	2
C[C@@H]1CCCCO[C@@H](CN(C)S(=O)(=O)c2ccc(Cl)cc2)[C@@H](C)CN([C@H](C)CO)C(=O)c2cc(NS(=O)(=O)c3ccc(Cl)cc3)ccc2O1	71*	53	·
COc1ccc(S(=O)(=O)Nc2ccc3c(c2)C(=O)N([C@@H](C)CO)C[C@H](C)[C@H](CN(C)Cc2ccc(Cl)c(Cl)c2)O3)cc1	20	8	0
CC1CC(C)CN(CCCNC(=O)Cn2c3ccccc3c3cn[nH]c(=O)c32)C1 (configuration not stated)	·	·	2
Cc1ccc(S(=O)(=O)N(C)C[C@@H]2Oc3c(NC(=O)C4CCCCC4)cccc3C(=O)N([C@@H](C)CO)C[C@@H]2C)cc1	104*	7	6
Cc1cccc2c1nc1s/c(=C/c3cn[nH]c3-c3ccccc3)c(=O)n12	·	·	-3
c1cncc(C2OCC3(CO2)COC(c2cccnc2)OC3)c1 (configuration not stated)	-21	-7	-1
CCC(C)NC(=O)c1cc(Nc2ccc(C(C)C)cc2)nc2ccccc12 (configuration not stated)	·	·	3
COC(=O)Cn1c(=O)c2c(nc3n2CCN3c2ccccc2)n(C)c1=O	·	·	-3
Oc1ccc(/C=C/c2cc(O)cc(O)c2)cc1	?	101*	-1
COc1ccc(S(=O)(=O)Nc2cccc3c2O[C@@H](CN(C)C(=O)NC2CCCCC2)[C@@H](C)CN([C@H](C)CO)C3=O)cc1	66*	32	1
CSc1cccc(NC(=O)c2ccc3snnc3c2)c1	·	·	3
COc1ccc([N+](=O)[O-])cc1NC(=O)COc1ccc(Cl)cc1Br	·	-12	·
Cc1cccc(OCC(=O)Nc2cccc(-c3nc4ccccc4s3)c2)c1	·	-14	·
C[C@H]1CN([C@@H](C)CO)C(=O)c2cccc(NC(=O)C3CCCCC3)c2O[C@H]1CN(C)S(=O)(=O)c1ccc(Cl)cc1	98*	8	4
O=C1Nc2ccccc2/C1=C\c1c(Cl)[nH]c2ccccc12	30	40	27
C=C(C)C(=O)O[C@H]1C[C@@]2(C)O[C@@H]2[C@H]2O[C@H]2C(=C)[C@@H](O)[C@H]2OC(=O)C(=C)[C@@H]21	8	·	·
N#C/C(=C\c1cc(Cl)cc(Cl)c1)c1cccnc1	73*	2	-2
SMILES	Shh pathway inh	MITF inh	BJeLR viab HTS
CN1CCCC(CC2c3ccccc3Sc3ccccc32)C1 (configuration not stated)	39	-6	3
CCCC1O[C@@H]2C[C@H]3[C@@H]4CCC5=CC(=O)C=C[C@]5(C)[C@H]4[C@@H](O)C[C@]3(C)[C@]2(C(=O)CO)O1 (some centres not stated)	52	-18	-7
O=C1Nc2ccccc2/C1=C/C(=O)c1ccc(Cl)cc1	·	·	65*
CC(C)(C)c1ccc(C(=O)Nc2cccc(C(F)(F)F)c2)cc1	·	·	9
COc1cccc(-c2cc(C(=O)N3CCOCC3)on2)c1	·	·	7
Cc1nn(CCCC(=O)N(C)Cc2ccccc2)c(=O)c2cc3sccc3n12	·	·	-2
CCN(CC)C(=O)CSc1nc(N)c(C#N)c(CC(C)C)c1C#N	·	·	3
CSc1ccc2c(c1)C(N1CCN(C)CC1)Cc1ccccc1S2 (configuration not stated)	70*	-16	-3
C[C@@H]1CCCCO[C@H](CN(C)S(=O)(=O)c2ccc(Cl)cc2)[C@@H](C)CN([C@H](C)CO)C(=O)c2cc(NS(=O)(=O)c3ccc(Cl)cc3)ccc2O1	14	36	·
S=C(NC1CCCCC1)N(Cc1ccccc1)Cc1ccccc1	·	·	-10
NS(=O)(=O)c1ccc(CNC(=O)/C=C/c2ccc3c(c2)OCO3)cc1	·	·	0
CCCN1C(=S)NC2c3ccccc3OC1(C)C2C (configuration not stated)	·	·	-9
CS(=O)c1sc(C(=O)OCc2ccccc2)c2c1C(=O)CC(C)(C)C2 (configuration not stated)	·	78	116*
Oc1c(C(c2ccncc2)N2CCCC2)ccc2cccnc12 (configuration not stated)	35	21	31
C[C@@H]1O[C@@H](O[C@H]2[C@H](O[C@H]3CC[C@@]4(C)C(CC[C@]5(C)C4CC=C4[C@@H]6CC(C)(C)CC[C@]6(C(=O)O[C@@H]6O[C@H](CO[C@@H]7O[C@H](CO)[C@@H](O)[C@H](O)[C@H]7O)[C@@H](O)[C@H](O)[C@H]6O)CC[C@]45C)[C@]3(C)CO)OC[C@H](O)[C@@H]2O)[C@H](O)[C@H](O)[C@H]1O (some centres not stated)	-2	0	-4
O=C(/C=C/Sc1ccccn1)c1ccccc1	?	65	76*
O=C(c1cc2c(=O)oc3ccccc3c2s1)N1CCN(c2cccc(C(F)(F)F)c2)CC1	·	·	-4
COc1ccc(S(=O)(=O)Nc2ccc3c(c2)C(=O)N([C@H](C)CO)C[C@@H](C)[C@@H](CN(C)Cc2ccc(Cl)c(Cl)c2)O3)cc1	78*	27	-2
CCN1/C(=C/C2=CC(=O)CC(C)(C)C2)Sc2ccccc21	82*	49	7
CCCNC(=O)c1ccc2c(c1)N(Cc1ccccc1)C(=O)c1ccccc1S2	·	·	-4
O=C(CSc1nc2ccc([N+](=O)[O-])cc2[nH]1)Nc1ccc2c(c1)OCCO2	·	-5	·
Cc1ccc2nc(S/C=C/C(=O)c3ccccc3)[nH]c2c1	48	69	72*
O=C(O)COc1cccc(-c2nc3ccccc3s2)c1	·	105*	·
O=C1c2ccccc2-[n+]2ccc3c([nH]c4ccccc43)c21	?	108*	130*
C=CCOc1ccccc1OCC(O)CNC(C)C (configuration not stated)	-20	22	56*
CC(=O)Nc1ccc(OCC(O)CNC(C)C)cc1 (configuration not stated)	-7	18	4

High-throughput results from PubChem.
